According to PubChem BioAssay AID1259374 (The Scripps Research Institute Molecular Screening Center, 2018):
The campaign covered roughly 650,000 compounds. About 5,900 (0.91%) were called active. Only a selection was taken, and actives are over-represented in it overall. Values without a mark were called inactive. Cut-off read from the data, not from the text of the source: active = inhibition above about 50%; inactive = the rest.

molecular target: Microphthalmia-associated transcription factor (Homo sapiens) (UniProt O75030); assay: MITF inhibitors, primary screen, biochemical, AlphaScreen, human (AID 1259374); settings: AlphaScreen MITF homodimerization, bead proximity signal; at 2.6 µM; active compounds read high;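 note: 0% = vehicle wells with protein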
Sequence (O75030 whole entry, looked up): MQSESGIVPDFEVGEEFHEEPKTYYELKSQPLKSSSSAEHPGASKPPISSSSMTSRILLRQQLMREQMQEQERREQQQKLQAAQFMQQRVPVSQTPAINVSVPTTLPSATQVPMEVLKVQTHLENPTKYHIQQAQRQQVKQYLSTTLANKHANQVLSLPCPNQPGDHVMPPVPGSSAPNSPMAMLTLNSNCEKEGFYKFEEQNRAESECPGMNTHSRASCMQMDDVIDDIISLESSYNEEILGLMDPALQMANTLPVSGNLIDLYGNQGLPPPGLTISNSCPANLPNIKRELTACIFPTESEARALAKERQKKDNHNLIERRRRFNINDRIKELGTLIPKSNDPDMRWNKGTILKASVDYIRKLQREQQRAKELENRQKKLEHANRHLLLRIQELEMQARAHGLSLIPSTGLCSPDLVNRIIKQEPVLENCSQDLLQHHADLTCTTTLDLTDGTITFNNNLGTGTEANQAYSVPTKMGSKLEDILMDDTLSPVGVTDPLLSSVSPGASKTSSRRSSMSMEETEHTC

| Structure (SMILES) | inhibition |
| --- | --- |
| CCCOc1cccc(C(=O)Nc2ccc3oc(-c4cccc5c(Br)cccc45)nc3c2)c1 | 3.22% |
| Cc1cccc(C(=S)N2CCOCC2)c1 | -19.2% |
| Nc1nc(NCCO)cc(Nc2ccc(C(F)(F)F)cc2)n1 | -1.49% |
| O=C(c1cccs1)N1CCC(N2CCN(Cc3ccccc3)CC2)CC1 | 76.7% (active) |
| O=C(CCS(=O)(=O)c1cccc2nonc12)N1CCCC1 | 11.4% |
| CN(c1ccccc1)C(C(=O)Nc1ccc2c(c1)OCCO2)c1ccccc1 (stereo not given) | 17.5% |
| COc1ccc(Cn2c(CCC(=O)Nc3cccc(SC)c3)nc3cccnc32)cc1 | -3.6% |
| Cc1nn(-c2ccccn2)c2c1C(=O)/C(=C\Nc1cccc([N+](=O)[O-])c1)CC2 | -6.22% |
| CN(C)CCNC(=O)c1ccc(-c2cnc3c(NCc4ccc(F)cc4)nccn23)cc1 | -23.3% |
| O=c1cc(Cc2n[nH]c(=S)n2-c2ccc(F)cc2)[nH]c(=O)[nH]1 | 8.67% |
| O=C(NCCO)/C(=C/c1ccco1)NC(=O)c1ccccc1 | 13.5% |
| CCOc1ccc(CN2CCCN(C)CC2)cc1 | 60.4% (active) |
| CCc1ccc(C(=O)CC(c2ccccc2)C2CCCCC2=O)cc1 (stereo not given) | 2.82% |
| CC(NC(=O)CN(C)S(=O)(=O)c1cccs1)c1ccccc1 (stereo not given) | -11.7% |
| COc1ccc2c(c1)CC(C(=O)Nc1ccc(-c3cn[nH]c3)cc1OCC(N)=O)CO2 (stereo not given) | 52.7% (active) |
| O=C(c1ccccc1)c1cccc(NC(=O)C2CCCCC2)c1 | -1.02% |
| O=C(Cc1csc(Nc2ccc(Cl)cn2)n1)NCc1ccccc1Cl | 13.2% |
| CC1CN(C(=O)COC(=O)c2cc(O)c(O)c(O)c2)CC(C)O1 (stereo not given) | 54.2% (active) |
| CSc1ccc(CN2CCN(Cc3cccc(Oc4ccccc4)c3)CC2)cc1 | 52% (active) |
| COc1cc(-c2cc(C(N)=O)on2)ccc1O | 3.55% |
| CC(C)CO/N=C1\C[C@@H](O)[C@@H](O)[C@@H]2[C@@H]3C(=O)N([C@@H](C)c4ccccc4)C(=O)[C@@H]3CC[C@@H]12 | 114% (active) |
| COc1ccc(C(=O)NC(NC(=O)c2ccc(OC)cc2)c2cccc(OC)c2)cc1 | 9.45% |
| Cc1nc(C(C)N(C)C(=O)Cn2cc(NC(=O)CCOc3ccccc3)cn2)c(C)s1 (stereo not given) | -7.45% |
| CCC(C(=O)N1CCN(C(=O)C(CC)c2ccccc2)CC1)c1ccccc1 (stereo not given) | 6.26% |
| CN(C)/N=C/C=C1\CCC/C(=C\C=N\N(C)C)C1=O | 17.4% |

| Structure (SMILES) | inhibition |
| --- | --- |
| CC(=O)c1cccc(N2C(=O)c3ccc([N+](=O)[O-])cc3C2=O)c1 | 4.17% |
| COc1ccc(NC(=O)C2CC(=O)N(c3ccc(Oc4ccccc4)cc3)C2)cc1 (stereo not given) | 12.4% |
| O=C1c2ccccc2C(=O)N1CCSc1nc2sc3c(c2c(=O)n1-c1ccccc1)CCCC3 | -1.49% |
| COc1ccc(C(=O)COC(=O)c2c3c(nc4ccccc24)CCCC3)cc1OC | 0.37% |
| Cc1cc(C(C)(C)C)ccc1OCCOCCNCCN | 5.37% |
| CN(CCC(=O)Nc1cccc(F)c1)Cc1ccccc1 | -7.29% |
| Clc1ccc(-c2cc(NCCCn3ccnc3)ncn2)cc1 | 14.7% |
| COc1ccc(CN2CCN(Cc3cc(OC)ccc3OC)CC2)cc1 | 76.4% (active) |
| Cc1cccc(OCc2nc(C#N)c(NCCCN(C)C)o2)c1 | -13.4% |
| Cn1c(=O)oc2cc(S(=O)(=O)N3CCC(C(=O)NC(C)(C)C)CC3)ccc21 | 70.2% (active) |
| Cc1cc(NC(=O)/C=C/C(=O)N(CC(=O)NC2CCCC2)c2ccc(F)cc2)no1 | 75% (active) |
| COc1ccccc1N=Cc1cccc(O)c1O | -5.98% |
| Clc1c(OCCCNCCN2CCOCC2)ccc2ccccc12 | 26% |
| COc1cccc(OC)c1C(=O)OCC(=O)/C(C#N)=C(\C)N | -4.31% |
| CC(C)N(CCNc1nc(N2CCCC2CO)nc2nc[nH]c12)C(C)C (stereo not given) | 5.38% |
| CCOc1cc(CN2CCC(n3nccc3NC(=O)C(C)(C)C)CC2)ccc1OC | -3.52% |
| N/C(=N\OC(=O)c1cccc(F)c1)c1ccc(Cl)cc1 | 17.5% |
| O=C(NCc1nnc2n1CCN(C1CCSCC1)CC2)c1c(F)cccc1F | 17.7% |
| Cc1ccc(/C=C2/C(=O)N(C)C(=S)N(c3ccccc3)C2=O)s1 | 23.2% |
| O=C1N[C@H](Cc2ccc(O)cc2)C(=O)N2CCN(C(=O)c3ccccc3Cl)C[C@H]12 | -6.27% |
| O=C(NCc1ccccc1)NC(=O)c1cccnc1 | 22.7% |
| COc1ccc(/C(C)=N/N)cc1CN1CCCCC1 | -0.23% |
| C/C(=N\c1ccccn1)c1c(O)c2ccccc2oc1=O | 5.79% |
| Oc1c(C(c2cccnc2)N2CCOCC2)ccc2cccnc12 (stereo not given) | 73.7% (active) |
| Cc1ccc(N2C(=O)NC(=O)/C(=C\c3ccc(I)o3)C2=O)cc1C | 41.7% |

| Structure (SMILES) | inhibition |
| --- | --- |
| O=C(CSc1nc2ccsc2c(=O)n1-c1ccc(Cl)cc1)N1CCCC1 | -8.93% |
| Cc1cc(OCC(O)CN2CCCC2)ccc1Cl (stereo not given) | 8.73% |
| O=C(Nc1cccc(Cl)c1N1CCN(Cc2ccco2)CC1)c1ccc(Br)o1 | -6.95% |
| N#CCN1C(=O)C(=O)/C(=C(/O)c2ccccc2)C1c1ccccn1 (stereo not given) | 19.8% |
| Oc1cccc(/C=N/Nc2ccc(Cl)nn2)c1O | 89.8% (active) |
| CCOc1ccccc1N1CCN(Cc2cc(OC)c(O)c([N+](=O)[O-])c2)CC1 | 55.2% (active) |
| NC(=O)c1ccccc1NC(=O)CNCc1ccco1 | -15.5% |
| CSc1ccccc1NC(=O)c1cc2nc(-c3ccc(Br)cc3)cc(C(F)(F)F)n2n1 | -5.34% |
| O=C(CNC1CCCC1)Nc1ccc(N2CCCC2)cc1 | 6.86% |
| CCOc1ccccc1CN1CCN(Cc2cccnc2)CC1CCO (stereo not given) | 8.25% |
| CCc1ccc(C(=O)N2CCN3C(=O)[C@H](CO)NC(=O)[C@H]3C2)cc1 | -8.93% |
| O=c1c2ccccc2ncn1CCCCOc1ccccc1F | 52.4% (active) |
| O=S(=O)(c1ccc(Cl)cc1)N1CCc2ccccc2C1 | 10.1% |
| Cc1noc(C)c1-c1cccc(C(=O)NCCCN2CCCC2=O)c1 | 12.4% |
| O=c1cc(CNc2ccc(S(=O)(=O)N3CCCC3)cc2)c2cc3c(cc2o1)CCC3 | 10.1% |
| C=CCNC(=O)C(=O)Nc1ccccc1CC | 19.9% |
| O=C1CCN(Cc2cccnc2)CCN1Cc1c(F)cc(F)cc1F | 10.8% |
| COc1cccc(C(=O)N2CCN(Cc3cc(OC)c(OC)cc3OC)CC2)c1 | 63.4% (active) |
| CN(C)c1cccc(Nc2nccc(Nc3ccccc3)n2)c1 | -2.6% |
| COc1ccc(C2=NNc3cccc4c(OC)ccc2c34)cc1OC | 51.8% (active) |
| COc1cccc(CNCc2ccc(Br)cc2)c1OC | 12.2% |
| C=CCC1(CC=C)CCCN1C(=O)CC1C(=O)NCCN1Cc1ccccc1C (stereo not given) | 5.18% |
| CC1(C(=O)O)NC(c2cc(Cl)cc(Cl)c2O)C2C(=O)N(c3ccccc3)C(=O)C21 (stereo not given) | -2.7% |
| CCS(=O)(=O)N1CCC(N2CC(C)CC(C)C2)CC1 (stereo not given) | 31.2% |
| COc1ccc(/C=C/c2cc[n+](C)cc2)c(OC)c1 | -10.4% |

| Structure (SMILES) | inhibition |
| --- | --- |
| CCCCN1C(=O)c2cccc3c(C(C)=O)ccc(c23)C1=O | 7.62% |
| COc1cc2nc(-c3cccc(C(C)=O)c3)nc(Nc3ccc(N4CCOCC4)cc3)c2cc1OC | 1.79% |
| O=C(CCN1C(=O)C2C3C=CC(C3)C2C1=O)Nc1ncc(S(=O)(=O)c2ccc([N+](=O)[O-])cc2)s1 (stereo not given) | 2.57% |
| O=C(CN1CCSCC1)N/N=C/c1ccc(Cl)cc1 | 17.4% |
| Cc1cccc(N2C(=O)NC(=O)/C(=C\c3ccc(I)o3)C2=O)c1C | 57.8% (active) |
| O=C(CN1CCN(C(=O)c2cccs2)CC1)c1cccs1 | -1.86% |
| COCCN(C(=O)CN1C(=O)c2ccccc2C1=O)C1(C(=O)Nc2ccccc2)CCCC1 | 11.4% |
| CC1C2Oc3ccccc3C1Oc1ccccc12 (stereo not given) | 4.85% |
| CC(C)Oc1ccccc1/C=C(\C#N)C(=O)Nc1ccccc1 | -0.06% |
| O=C(O)CN1C(=O)/C(=C\c2cccc(C(=O)O)c2)SC1=S | 58.4% (active) |
| CC(C)(C)NC(=O)N1CCN(c2cc(N3CCCC3)ncn2)CC1 | 5.52% |
| Cc1ccc(N2C(=O)c3ccc(C(=O)NN4C(=O)c5ccccc5C4=O)cc3C2=O)cc1C | 9.89% |
| C=CCn1c(C)cc(-c2csc(NC(=O)c3ccc([N+](=O)[O-])s3)n2)c1C | 5.62% |
| COc1cc(CN2CCN(c3ccccc3OC)CC2)cc(OC)c1 | 10.9% |
| CC1CCC2C(=O)N(c3ccc(I)cc3)C(=O)C2C1 (stereo not given) | 51.1% (active) |
| COc1cc2nc(CN3CCN(c4ccccc4OC)CC3)[nH]c(=O)c2cc1OC | 4.45% |
| Cc1ccc2nc3sc(C(=O)Nc4c[nH]c(=O)[nH]c4=O)c(N)c3cc2c1 | 0.86% |
| O=C(Nc1cccs1)N1CCC(Cn2c(COc3ccccc3)nc3ccccc32)CC1 | 12.3% |
| c1cc2c(cc1CN1CCN(C3CCCCC3)CC1)OCO2 | 60.9% (active) |
| NS(=O)(=O)c1ccc(NSc2ccccc2[N+](=O)[O-])cc1 | 13.8% |
| O=C(Cn1c(=O)n(Cc2ccc3c(c2)OCO3)c(=O)c2ncccc21)N1CCc2ccccc21 | 3.95% |
| CN(C)CCCN(CCCN(C)C)Cc1ccc([N+](=O)[O-])cc1 | 37.3% |
| CN(C)CC(C)(C)CNCc1nnc(-c2ccccc2)o1 | 56.2% (active) |
| O=C(Nc1cccc(N2CCC(N(CC3CCC3)CC3CCCO3)CC2)c1)c1cccnc1 (stereo not given) | 21.5% |
| NC(=O)c1ccc(N=Cc2cccc(O)c2O)cc1 | 25.2% |
